From PMC5540273 (PLoS ONE, 2017)

System: PAK7
Details: concentration: 1 μM, replicates: in singlicate; n = 1
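Also: KINOMEscan kinase panel screen.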

SMILES	%Inh [%]
Cl.c1ccc(-c2ccc3c(Nc4ccc5[nH]ccc5c4)ccnc3c2)nc1 [GW440138]	0
O=C(Nc1ccccc1F)NC1CCN(c2ccnc(Nc3ccc(F)cc3)n2)CC1 [GSK1379800]	0
Cc1cccc(NC(=O)Nc2ccc(Oc3ncnc4ccn(C)c34)cc2)c1	0
COc1cccc(C2=C(Nc3ccc(Cl)c(C(=O)O)c3)C(=O)NC2=O)c1 [SB-390769]	1
COc1cccc(-c2ccc3c(NC(=O)C4CC4)n[nH]c3n2)c1 [SB-710903]	8
CN1CCN(CCCNc2nccc(-c3c(-c4ccc(F)cc4)nn4cc(C(F)(F)F)ccc34)n2)CC1 [GW621581]	0
COCCOCCOc1cc2ncc3c4ccc(C#N)cc4[nH]c3c2cc1OC	1
O=C(Nc1cccc(-c2nn3ncccc3c2-c2ccnc(Nc3ccccc3)n2)c1)c1c(F)cccc1F [GSK198271]	0
c1ccc(-c2n[nH]cc2Nc2ccnc3ccccc23)nc1 [GW694077]	2
COC(=O)Nc1nc2ccc(Oc3ccc(NC(=O)Nc4cc(C(F)(F)F)ccc4F)cc3)cc2n1C.Cl [GW692089]	0
Cn1cc(-c2ccc3c(c2)CCN3C(=O)Cc2cccc(Cl)c2)c2c(N)ncnc21 [GSK2606590]	9
CC(C)(C)c1ccc2nccc(Nc3cccc(O)c3)c2c1 [GW856795]	2
COc1cc(Nc2nccc(N3CCC(NC(=O)Nc4cccc(C(C)=O)c4)C3)n2)cc(OC)c1OC (stereo not shown) [GSK1379753]	13
